Test results taken from PubChem BioAssay.
The source made the active and inactive calls.

Tests used:
[1] = tested on: PRMT1 (protein arginine N-methyltransferase 1); experiment: small molecules binding arginine methyltransferase PRMT1 – biochemical, small-molecule microarray, 635 nm fluorescence, primary screen (AID 1088); conditions: higher = more signal;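 further: binding of Prmt1 protein to compounds spotted on small-molecule microarray slides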
[2] = growth effects on S. cerevisiae YJM789 – YJM789 clinical isolate, OD600, 24 h, basal, primary screen (AID 1089); conditions: higher = more signal, called active from +8 up or from −8 down;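 further: growth of clinical yeast isolate S. cerevisiae YJM 789 seeded 1000 cells per well; test concentration not given here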
[3] = S. pombe growth modifiers, basal conditions – strain 972, OD600, 24 h, no modulator, primary screen (AID 1090);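 further: basal condition with compound alone and no growth modifier present; test concentration not given here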; conditions: S. pombe 972 growth, higher = more signal, called active from +8 up or from −8 down
[4] = budding yeast growth modifiers under rapamycin – strain BY4716, OD600, 96 h, primary screen (AID 1091); further: test concentration not given here; conditions: S. cerevisiae BY4716 + rapamycin, higher = more signal, called active from +8 up or from −8 down
[5] = target: Torsin-1A-interacting protein 2 (Homo sapiens) (UniProt Q8NFQ8); experiment: small molecules binding lysate-expressed LULL1 – cell lysate, human LULL1 lysate, 635/667 nm fluorescence, primary screen (AID 1092); conditions: small-molecule microarray, hLULL1 lysate binding, 635 nm fluorescence; higher = more signal;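 further: probe is lysate of COS7 cells overexpressing human LULL1; score merges per-feature 667 nm fluorescence with signal-to-noise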
[6] = optical density change of DRC41 E. coli – strain DRC41, OD650, 24 h, E. coli filamentation project, primary screen (AID 1093);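 further: MC1000 strain lacking acrAB efflux and sulA so SOS filamentation is blocked; test concentration not given here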; conditions: E. coli DRC41 growth, higher = more signal, called active from +8 up or from −8 down
[7] = probe aLefty2 binding to arrayed compounds – biochemical, biotinylated probe, 635/667 nm fluorescence, primary screen (AID 1094); conditions: small-molecule microarray, higher = more signal;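 further: score merges spot fluorescence near 667 nm with spot signal-to-noise ratio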
[8] = tested on: Noggin (protein binding on small-molecule microarray); experiment: small molecules binding Noggin protein – biochemical, 635/667 nm fluorescence, primary screen (AID 1095); conditions: 635 nm fluorescence, higher = more signal;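 further: score merges 667 nm feature fluorescence with signal to noise over triplicate slides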
[9] = target: Neurogenic locus notch homolog protein 3 (Homo sapiens) (UniProt Q9UM47); experiment: small molecules binding NOTCH3 protein – biochemical, 635/667 nm fluorescence, primary screen (AID 1096); conditions: small-molecule microarray, 635 nm fluorescence, higher = more signal
[10] = probe aEGFR binding to arrayed compounds – biochemical, biotinylated probe, 635/667 nm fluorescence, primary screen (AID 1097); conditions: small-molecule microarray, higher = more signal;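 further: probe is a biotinylated anti-EGFR antibody binding compounds printed on slides; score combines fluorescence near 667 nm and signal to noise of each spot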
[11] = tested on: Plasmodium falciparum Sir2 (PF13_0152, Sir2A); experiment: Plasmodium falciparum Sir2A binding compounds – biochemical, small-molecule microarray, 635 nm fluorescence, primary screen (AID 1098); conditions: fluorescence 635 nm, higher = more signal;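 further: score merges spot fluorescence intensity with its signal-to-noise ratio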
[12] = probe aDKK1 binding to arrayed compounds – biochemical, biotinylated probe, 635/667 nm fluorescence, primary screen (AID 1099); conditions: small-molecule microarray, higher = more signal;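 further: score merges 667nm spot fluorescence with signal to noise across triplicate slides; reference of the scale not given here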
[13] = probe aCHRDL2 binding to arrayed compounds – biochemical, biotinylated probe, 635/667 nm fluorescence, primary screen (AID 1100); conditions: small-molecule microarray, higher = more signal
[14] = change in splice reporter luminescence, either direction, cell-based, HEK293, spliceosome inhibition project, primary screen (AID 1101); conditions: HEK293 splicing luciferase reporter, 24 h, higher = more signal, called active from +8 up or from −8 down;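 further: HEK293 cells carrying a splicing-competent luciferase reporter gene; test concentration not given here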
[15] = target: Fibroblast growth factor 10 (Homo sapiens) (UniProt O15520); experiment: compounds binding fibroblast growth factor 10 – biochemical, small-molecule microarray, 635 nm fluorescence, primary screen (AID 1102); conditions: FGF10 binding, fluorescence 635 nm, higher = more signal
[16] = tested on: glycogen synthase kinase-3 (GSK3A per assay name; protocol says GSK3B); experiment: compounds binding glycogen synthase kinase-3 – biochemical, small-molecule microarray, 635 nm fluorescence, GSK3A, primary screen (AID 1103); conditions: fluorescence 635 nm, higher = more signal; further: the record names both GSK3A and GSK3B
[17] = target: Epidermal growth factor receptor (Homo sapiens) (UniProt P00533); experiment: compounds binding epidermal growth factor receptor – biochemical, small-molecule microarray, 635 nm fluorescence, primary screen (AID 1104); conditions: EGFR binding, higher = more signal;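 further: score merges 667 nm emission intensity with spot signal to noise over triplicate slides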
[18] = target: Follistatin-related protein 3 (Homo sapiens) (UniProt O95633); experiment: compounds binding follistatin-related protein 3 – biochemical, small-molecule microarray, 635 nm fluorescence, primary screen (AID 1105); conditions: FSTL3 binding, higher = more signal;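 further: score merges emission near 667 nm and signal to noise per printed spot across three slides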
[19] = target: Dickkopf-related protein 1 (Homo sapiens) (UniProt O94907); experiment: small molecules binding DKK1 protein – biochemical, small-molecule microarray, 635 nm fluorescence scan, primary screen (AID 1106); conditions: higher = more signal;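 further: score merges emission near 667 nm with signal to noise over three replicate slides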
[20] = tested on: Inhibin beta A chain (activin A); experiment: small molecules binding activin A – biochemical, small-molecule microarray, 635 nm fluorescence scan, primary screen (AID 1107); conditions: INHBA, higher = more signal;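 further: mouse activin A protein probed at 4.33 µg/mL on printed slides; score merges bound-protein fluorescence near 667 nm with spot signal-to-noise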

Sequence of Follistatin-related protein 3 (Homo sapiens) (O95633 whole entry, looked up): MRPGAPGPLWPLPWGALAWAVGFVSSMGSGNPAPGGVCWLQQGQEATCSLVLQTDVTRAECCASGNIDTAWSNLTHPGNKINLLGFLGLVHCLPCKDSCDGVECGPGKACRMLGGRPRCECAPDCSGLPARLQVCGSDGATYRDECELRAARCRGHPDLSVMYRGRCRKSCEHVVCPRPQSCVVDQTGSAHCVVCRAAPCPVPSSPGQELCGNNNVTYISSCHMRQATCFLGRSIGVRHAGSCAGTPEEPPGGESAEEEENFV
Sequence of Neurogenic locus notch homolog protein 3 (Homo sapiens) (Q9UM47 whole entry, looked up): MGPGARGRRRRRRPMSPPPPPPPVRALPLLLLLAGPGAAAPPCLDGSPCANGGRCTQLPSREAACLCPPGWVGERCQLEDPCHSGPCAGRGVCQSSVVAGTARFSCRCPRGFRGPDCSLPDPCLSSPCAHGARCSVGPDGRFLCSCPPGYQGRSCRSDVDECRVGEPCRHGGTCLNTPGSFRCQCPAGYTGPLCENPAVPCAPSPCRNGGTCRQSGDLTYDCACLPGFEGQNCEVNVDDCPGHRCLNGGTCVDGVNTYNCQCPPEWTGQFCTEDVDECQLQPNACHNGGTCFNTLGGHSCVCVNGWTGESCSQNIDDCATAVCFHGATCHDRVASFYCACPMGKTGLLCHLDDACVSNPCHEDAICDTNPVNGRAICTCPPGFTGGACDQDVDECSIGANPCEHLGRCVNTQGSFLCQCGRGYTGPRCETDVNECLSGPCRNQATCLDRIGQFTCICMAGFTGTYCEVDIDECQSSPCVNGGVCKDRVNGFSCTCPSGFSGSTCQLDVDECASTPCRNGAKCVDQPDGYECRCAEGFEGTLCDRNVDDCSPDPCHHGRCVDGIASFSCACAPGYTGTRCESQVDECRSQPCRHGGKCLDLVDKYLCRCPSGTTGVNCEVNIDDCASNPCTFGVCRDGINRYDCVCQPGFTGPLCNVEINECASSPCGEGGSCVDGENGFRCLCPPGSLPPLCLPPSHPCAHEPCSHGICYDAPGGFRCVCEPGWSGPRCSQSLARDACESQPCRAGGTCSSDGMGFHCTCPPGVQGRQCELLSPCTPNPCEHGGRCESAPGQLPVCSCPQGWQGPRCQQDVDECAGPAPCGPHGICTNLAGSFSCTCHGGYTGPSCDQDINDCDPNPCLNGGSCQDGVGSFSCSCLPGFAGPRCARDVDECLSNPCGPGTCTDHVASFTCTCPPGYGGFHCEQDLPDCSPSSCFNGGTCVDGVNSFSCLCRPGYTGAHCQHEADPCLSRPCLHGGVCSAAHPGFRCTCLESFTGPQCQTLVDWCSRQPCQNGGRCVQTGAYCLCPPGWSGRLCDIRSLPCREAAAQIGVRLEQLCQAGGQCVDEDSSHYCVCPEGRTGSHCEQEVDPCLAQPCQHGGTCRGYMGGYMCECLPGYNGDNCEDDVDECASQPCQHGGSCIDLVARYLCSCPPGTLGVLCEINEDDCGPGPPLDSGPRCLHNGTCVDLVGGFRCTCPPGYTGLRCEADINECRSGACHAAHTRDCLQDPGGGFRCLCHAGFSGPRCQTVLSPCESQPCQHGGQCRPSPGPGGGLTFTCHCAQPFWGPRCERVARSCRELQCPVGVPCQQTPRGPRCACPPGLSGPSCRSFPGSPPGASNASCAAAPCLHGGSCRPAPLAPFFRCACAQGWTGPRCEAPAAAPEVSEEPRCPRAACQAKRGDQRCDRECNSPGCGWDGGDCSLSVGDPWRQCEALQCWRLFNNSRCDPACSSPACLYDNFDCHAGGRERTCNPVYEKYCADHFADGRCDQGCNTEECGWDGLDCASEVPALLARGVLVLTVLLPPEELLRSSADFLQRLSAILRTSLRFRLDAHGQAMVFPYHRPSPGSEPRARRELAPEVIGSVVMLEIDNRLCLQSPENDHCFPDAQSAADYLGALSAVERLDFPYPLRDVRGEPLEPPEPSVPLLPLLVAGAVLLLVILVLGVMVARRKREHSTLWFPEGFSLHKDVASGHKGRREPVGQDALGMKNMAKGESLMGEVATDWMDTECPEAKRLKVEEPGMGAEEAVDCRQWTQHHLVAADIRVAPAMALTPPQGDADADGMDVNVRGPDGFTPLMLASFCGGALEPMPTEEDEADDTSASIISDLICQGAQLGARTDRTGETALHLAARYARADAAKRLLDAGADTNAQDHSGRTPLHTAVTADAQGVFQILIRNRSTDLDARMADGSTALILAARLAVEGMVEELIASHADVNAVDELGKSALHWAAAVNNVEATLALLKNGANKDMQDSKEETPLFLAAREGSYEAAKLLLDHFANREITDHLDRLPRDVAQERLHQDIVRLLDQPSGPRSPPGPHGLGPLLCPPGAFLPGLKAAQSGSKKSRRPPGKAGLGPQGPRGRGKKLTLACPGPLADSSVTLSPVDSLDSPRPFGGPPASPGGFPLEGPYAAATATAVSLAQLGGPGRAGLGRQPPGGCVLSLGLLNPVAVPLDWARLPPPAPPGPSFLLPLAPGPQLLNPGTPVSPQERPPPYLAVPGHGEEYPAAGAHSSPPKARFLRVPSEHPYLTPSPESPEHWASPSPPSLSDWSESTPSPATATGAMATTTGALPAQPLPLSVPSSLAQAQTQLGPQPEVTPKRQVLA
Sequence of Epidermal growth factor receptor (Homo sapiens) (P00533 whole entry, looked up): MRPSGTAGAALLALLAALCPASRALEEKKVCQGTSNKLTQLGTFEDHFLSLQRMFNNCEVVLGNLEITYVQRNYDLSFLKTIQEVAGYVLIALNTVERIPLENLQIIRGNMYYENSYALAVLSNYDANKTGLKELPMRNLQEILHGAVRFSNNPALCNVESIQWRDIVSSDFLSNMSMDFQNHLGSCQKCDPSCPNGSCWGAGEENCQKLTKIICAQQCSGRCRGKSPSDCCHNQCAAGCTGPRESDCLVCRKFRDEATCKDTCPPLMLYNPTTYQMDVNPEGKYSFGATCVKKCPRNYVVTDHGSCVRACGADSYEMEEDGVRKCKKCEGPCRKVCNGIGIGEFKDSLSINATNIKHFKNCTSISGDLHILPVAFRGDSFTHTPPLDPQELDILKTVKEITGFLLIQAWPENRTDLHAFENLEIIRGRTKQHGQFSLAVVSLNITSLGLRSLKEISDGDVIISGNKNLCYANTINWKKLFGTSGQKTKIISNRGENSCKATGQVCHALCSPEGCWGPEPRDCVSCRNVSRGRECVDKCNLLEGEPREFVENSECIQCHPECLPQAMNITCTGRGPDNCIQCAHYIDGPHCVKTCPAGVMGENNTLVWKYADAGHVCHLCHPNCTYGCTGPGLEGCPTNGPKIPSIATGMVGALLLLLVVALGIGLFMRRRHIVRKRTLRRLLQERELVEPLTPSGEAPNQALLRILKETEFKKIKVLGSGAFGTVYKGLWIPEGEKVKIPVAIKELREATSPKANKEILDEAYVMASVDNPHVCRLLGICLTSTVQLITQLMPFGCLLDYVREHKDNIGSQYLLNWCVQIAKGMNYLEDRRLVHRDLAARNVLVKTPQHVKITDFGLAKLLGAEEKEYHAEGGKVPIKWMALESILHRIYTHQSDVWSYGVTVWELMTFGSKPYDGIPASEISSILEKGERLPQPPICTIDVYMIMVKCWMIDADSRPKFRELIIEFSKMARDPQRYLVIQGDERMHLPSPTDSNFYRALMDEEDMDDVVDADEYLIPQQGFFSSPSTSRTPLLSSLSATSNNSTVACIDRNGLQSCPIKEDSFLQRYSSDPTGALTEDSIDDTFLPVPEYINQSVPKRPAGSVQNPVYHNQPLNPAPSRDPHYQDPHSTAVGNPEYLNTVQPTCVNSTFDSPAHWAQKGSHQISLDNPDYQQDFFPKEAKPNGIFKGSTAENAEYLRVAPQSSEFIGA
Sequence of Torsin-1A-interacting protein 2 (Homo sapiens) (Q8NFQ8 whole entry, looked up): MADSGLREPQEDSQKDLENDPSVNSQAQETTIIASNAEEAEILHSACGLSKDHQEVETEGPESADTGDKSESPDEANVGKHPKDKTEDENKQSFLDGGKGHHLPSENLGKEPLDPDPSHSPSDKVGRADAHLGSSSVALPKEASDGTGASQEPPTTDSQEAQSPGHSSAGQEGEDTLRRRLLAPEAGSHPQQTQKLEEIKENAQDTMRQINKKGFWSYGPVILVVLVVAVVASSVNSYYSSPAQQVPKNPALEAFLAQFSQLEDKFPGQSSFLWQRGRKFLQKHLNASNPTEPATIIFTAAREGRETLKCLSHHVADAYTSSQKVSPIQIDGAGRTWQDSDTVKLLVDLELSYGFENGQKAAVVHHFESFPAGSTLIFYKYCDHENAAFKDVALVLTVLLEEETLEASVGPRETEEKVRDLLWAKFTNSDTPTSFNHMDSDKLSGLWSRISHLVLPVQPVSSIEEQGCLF
Sequence of Dickkopf-related protein 1 (Homo sapiens) (O94907 whole entry, looked up): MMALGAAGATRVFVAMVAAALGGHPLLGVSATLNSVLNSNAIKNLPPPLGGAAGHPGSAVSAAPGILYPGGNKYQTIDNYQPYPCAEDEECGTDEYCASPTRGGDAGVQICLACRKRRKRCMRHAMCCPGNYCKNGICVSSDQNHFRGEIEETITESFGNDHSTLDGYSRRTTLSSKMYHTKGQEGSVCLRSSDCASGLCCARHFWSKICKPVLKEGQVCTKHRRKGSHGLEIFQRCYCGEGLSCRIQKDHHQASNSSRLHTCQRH
Sequence of Fibroblast growth factor 10 (Homo sapiens) (O15520 whole entry, looked up): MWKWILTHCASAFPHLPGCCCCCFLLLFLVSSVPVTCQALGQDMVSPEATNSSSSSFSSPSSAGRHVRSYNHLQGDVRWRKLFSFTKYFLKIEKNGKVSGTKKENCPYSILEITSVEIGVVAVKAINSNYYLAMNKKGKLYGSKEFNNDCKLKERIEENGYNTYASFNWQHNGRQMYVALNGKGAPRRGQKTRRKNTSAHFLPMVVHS

Compound	composite z-score [1]	z-score [2]	z-score [3]	z-score [4]	composite z-score [5]	z-score [6]	composite z-score [7]	composite z-score [8]	composite z-score [9]	composite z-score [10]	composite z-score [11]	composite z-score [12]	composite z-score [13]	z-score [14]	composite z-score [15]	composite z-score [16]	composite z-score [17]	composite z-score [18]	composite z-score [19]	composite z-score [20]
CCc1cc2c(nc1CC)CCN(CCC(C)=NO[C@@H]1O[C@H](COC(C)=O)[C@@H](OC(C)=O)[C@H](OC(C)=O)[C@H]1OC(C)=O)C2	1.55	-0.149 (inactive)	-0.35 (inactive)	0.143 (inactive)	0.809	-0.551 (inactive)	-0.0271	1.06	1.1	0.131	0.8	-0.0154	-0.82	-0.763 (inactive)	1.14	0.642	0.905	1.32	1.32	0.703
O=C1C2=CC[C@H]3C(=O)N(C[C@@H]4CCCO4)C(=O)[C@H]3[C@H]2[C@H](O)[C@@H]2O[C@H]12	0.514	0.0382 (inactive)	-0.722 (inactive)	0.109 (inactive)	-0.553	-0.0137 (inactive)	-0.126	-0.0904	-0.264	-0.0565	1.22	-0.28	-0.594	-1.47 (inactive)	0.364	0.443	0.259	-0.191	-0.0034	-0.277
O=C1[C@H]2[C@H]3[C@H](O)[C@H](O)CC(=NOC[C@@H](O)COCc4ccco4)[C@@H]3CC[C@H]2C(=O)N1Cc1ccccc1	1.53	-0.444 (inactive)	-0.801 (inactive)	-1.63 (inactive)	2.66	0.267 (inactive)	-0.166	1.04	0.841	0.0673	-0.422	-0.316	-0.611	-0.153 (inactive)	0.146	1.34	0.603	1.51	0.833	1.34
CO[C@H]1C[C@@H]2C[C@H](O)CC(CC(=O)O[C@@H](C=CCC(C)C)C[C@@H]3CC[C@H](C)[C@@H](C1)O3)O2	1.54	-0.124 (inactive)	-0.425 (inactive)	-0.414 (inactive)	1.82	0.128 (inactive)	-0.158	0.506	1.06	-0.0458	1.02	-0.205	-0.594	-0.278 (inactive)	0.682	1.29	0.595	0.808	1.13	0.0531
CCOC(=O)[C@H](Cc1ccccc1)NC(=O)CCC1CC(OC(=O)NCc2ccc3c(c2)OCO3)CC2(CCCC(COC(=O)NCCOc3ccccc3)O2)O1 (stereo not given in full)	1.48	0.0339 (inactive)	0.486 (inactive)	0.576 (inactive)	1.31	0.196 (inactive)	-0.0446	0.484	1.12	0.0436	0.653	-0.388	-0.704	-1.13 (inactive)	0.881	1.1	0.628	1.31	1.16	-0.0859
CC(C)CON=C1C[C@@H](O)[C@@H](O)[C@@H]2[C@@H]3C(=O)N(Cc4ccc5c(c4)OCO5)C(=O)[C@@H]3CC[C@@H]12	0.731	-0.12 (inactive)	0.54 (inactive)	-0.409 (inactive)	1.69	-0.38 (inactive)	-0.195	0.697	-0.173	-0.192	0.409	-0.218	-0.208	0.0483 (inactive)	0.0677	-0.315	-0.203	-0.0661	-0.337	-0.0043
CC(CCN1CCCc2nc(C)c(C)cc21)=NOC[C@@H](C)[C@H](OCc1ccccc1)C(C)C	-0.0185	-2.02 (inactive)	-1.8 (inactive)	-0.788 (inactive)	1.4	-0.287 (inactive)	-0.286	-0.187	-0.763	-0.183	-0.438	-0.359	-0.623	-0.81 (inactive)	-0.569	-0.715	-0.771	-0.413	-0.265	0.356
CCOC(=O)[C@H](CC(C)C)NC(=O)CCC1CC(OC(=O)NCc2ccc3c(c2)OCO3)CC2(CCCC(COC(=O)NCCc3ccccc3OC)O2)O1 (stereo not given in full)	1.34	-0.156 (inactive)	0.249 (inactive)	0.947 (inactive)	1.99	-0.133 (inactive)	-0.136	0.474	1.11	-0.0177	0.608	-0.0877	-0.497	0.0955 (inactive)	0.533	1.27	0.461	1.01	0.434	-0.344
COC(=O)[C@H](C)NC(=O)CCC1CC(OC(=O)NCc2cccc3ccccc23)CC2(CCCC(COC(=O)NCCCN3CCCC3=O)O2)O1 (stereo not given in full)	1.58	0.691 (inactive)	1.05 (inactive)	0.187 (inactive)	1.89	-1.25 (inactive)	0.0598	0.79	1.14	0.074	0.666	-0.102	-0.279	-0.915 (inactive)	0.92	1.17	0.929	0.91	0.77	-0.503
CC(CCN1CCc2nc(-c3ccccc3)c(-c3ccccc3)cc2C1)=NOC(C)CN1CCCc2nc(C)c(C)cc21 (stereo not given)	1.56	-1.4 (inactive)	-12.6 (active)	-3.45 (inactive)	2.22	0.419 (inactive)	0.0704	0.582	1.09	0.0709	0.934	0.196	-0.218	1.12 (inactive)	0.942	1.02	0.603	1.02	0.732	0.858
